Assay outcomes as filed in PubChem BioAssay.
KDM5B inh: KDM5B demethylase inhibition. 220,000 compounds, 2.6% hits. Potency, µM (highest dose often 57.7 µM), usual class: inhibitors. Q9UGL1. KDM5B demethylase, FDH-coupled NADH fluorescence (FDH is formaldehyde dehydrogenase); active = well fitted inhibition curve with a large enough effect; also: 0% is about no effect; nearly all actives have a fitted effect of over 70% in size
Target sequence (Q9UGL1 whole entry, looked up): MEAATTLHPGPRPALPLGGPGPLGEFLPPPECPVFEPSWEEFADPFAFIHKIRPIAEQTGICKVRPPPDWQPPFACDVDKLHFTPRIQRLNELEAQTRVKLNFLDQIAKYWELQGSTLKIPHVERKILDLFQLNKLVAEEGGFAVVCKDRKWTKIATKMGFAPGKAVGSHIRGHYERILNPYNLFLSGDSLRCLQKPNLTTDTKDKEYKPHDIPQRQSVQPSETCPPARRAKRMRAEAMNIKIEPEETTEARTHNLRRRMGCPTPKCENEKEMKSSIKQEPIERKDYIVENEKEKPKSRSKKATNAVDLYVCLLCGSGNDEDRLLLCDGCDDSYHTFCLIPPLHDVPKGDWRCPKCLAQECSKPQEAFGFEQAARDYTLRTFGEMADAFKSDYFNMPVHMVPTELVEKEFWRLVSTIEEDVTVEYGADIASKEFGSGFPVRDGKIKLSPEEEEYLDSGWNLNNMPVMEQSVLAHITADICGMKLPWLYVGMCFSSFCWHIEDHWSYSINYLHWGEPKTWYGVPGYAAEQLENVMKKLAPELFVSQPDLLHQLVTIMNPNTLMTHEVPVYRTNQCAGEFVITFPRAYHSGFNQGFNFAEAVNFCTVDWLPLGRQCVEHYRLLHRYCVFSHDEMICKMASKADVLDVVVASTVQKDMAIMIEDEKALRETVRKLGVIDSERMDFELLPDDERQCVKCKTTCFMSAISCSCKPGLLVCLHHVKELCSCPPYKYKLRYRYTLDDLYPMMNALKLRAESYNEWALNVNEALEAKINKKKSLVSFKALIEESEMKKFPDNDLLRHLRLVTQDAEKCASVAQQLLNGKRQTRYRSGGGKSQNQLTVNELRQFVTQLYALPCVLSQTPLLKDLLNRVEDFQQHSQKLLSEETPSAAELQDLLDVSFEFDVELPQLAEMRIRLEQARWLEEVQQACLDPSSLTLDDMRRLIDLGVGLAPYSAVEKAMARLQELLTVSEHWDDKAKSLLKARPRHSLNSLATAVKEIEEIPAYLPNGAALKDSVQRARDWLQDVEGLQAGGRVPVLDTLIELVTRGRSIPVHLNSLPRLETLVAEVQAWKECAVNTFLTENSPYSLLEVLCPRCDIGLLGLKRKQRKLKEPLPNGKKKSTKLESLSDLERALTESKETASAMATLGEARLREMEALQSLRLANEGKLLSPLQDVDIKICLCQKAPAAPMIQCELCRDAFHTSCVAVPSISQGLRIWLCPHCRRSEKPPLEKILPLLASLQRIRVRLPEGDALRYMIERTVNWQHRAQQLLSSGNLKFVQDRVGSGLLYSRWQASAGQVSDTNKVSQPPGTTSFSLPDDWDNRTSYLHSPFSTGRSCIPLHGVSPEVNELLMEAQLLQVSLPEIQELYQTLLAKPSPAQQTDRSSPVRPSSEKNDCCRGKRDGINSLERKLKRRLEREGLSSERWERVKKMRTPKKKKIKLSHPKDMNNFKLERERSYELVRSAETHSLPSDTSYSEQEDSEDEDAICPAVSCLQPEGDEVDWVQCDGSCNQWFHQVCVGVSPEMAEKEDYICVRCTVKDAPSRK
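Measured: NADH fluorescence change, 30 min, RT. System: KDM5BΔAP 200 nM final, H3K4me3 peptide, α-KG, Fe(II), ascorbate, NAD⁺ plus FDH, pH 7.5 HEPES. Compounds: titrated, 10 min pre-incubation with enzyme.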
The depositor's hits bear a star. Only a selection was taken, and hits are over-represented in it overall. Potency is read from the fitted curve at half-maximal effect.

`O=C(NC1CCCCC1)N1CCC(c2noc(-c3ccncc3)n2)C1` (centres undefined) gave KDM5B inh inactive.
CNC(=O)c1ccc(CC2CCN(C(=O)C3CC3)CC2)cc1 was read as KDM5B inh inactive.
For O=C(c1cnccn1)N1CCC([C@@H]2CNC[C@H]2CO)CC1 the results were KDM5B inh 14.1µM*.
For CC(=O)N[C@@H]1CN(Cc2cc(=O)n3[nH]cnc3n2)C[C@H]1c1ccc(C)o1 the results were KDM5B inh 22.4µM*.
Screening COC(=O)[C@H](NC(=O)[C@@H]1C[C@H](NC(=O)NC(C)C)CN1C(=O)c1cccn1C)C(C)C returned KDM5B inh inactive.
Screening CC1CCc2c(-c3ccccc3O)nc3ccc4ccccc4c3c2C1 (centres undefined) returned KDM5B inh inactive.
`CCOC(=O)c1ccc(NC(=O)Cn2c(C)cc3nc4n(c(=O)c32)CCCCC4)cc1` gave KDM5B inh inactive.
Screening O=C(NC(c1ccccc1)c1ccc(Cl)cc1)c1ccc[n+]([O-])c1 (centres undefined) returned KDM5B inh inactive.
Screening COc1ccc(/C=C(\C#N)C(=O)Nc2cccc(C(F)(F)F)c2)c(OC)c1 returned KDM5B inh inactive.
`O=C(NCc1ccncc1)c1cn(C2CN(C(=O)C3CC3)C2)nn1` gave KDM5B inh inactive.
For O=C(C1CC1)N1CCCCC1c1nc(C2CCOCC2)n[nH]1 (centres undefined) the results were KDM5B inh inactive.
Screening N#CC1CCN(C(=O)c2nc(-c3cccc(C(F)(F)F)c3)c3cnccn23)CC1 returned KDM5B inh 25.1µM*.
COc1ncccc1-c1cc2c(nc1-c1ccccc1)nc(C(=O)NCCN(C)C)n2C was read as KDM5B inh 15.8µM*.
`CN(Cc1cccn1C)C(=O)c1ccc(F)cc1` gave KDM5B inh inactive.
For Cc1cc(=O)n(CC(=O)N2CCCC2)c(-c2ccccc2)n1 the results were KDM5B inh inactive.
Screening COc1cc(-c2onc(C)c2C(=O)NCCSC)cc(OC)c1OC returned KDM5B inh 31.6µM*.
`O=C(COc1ccccc1Cl)c1ccc2ccccc2c1` gave KDM5B inh inactive.
`O=C(c1ccsc1)N1CCC(N(C(=O)C2CC2)C2CCOCC2)CC1` gave KDM5B inh inactive.
For COc1ccccc1NC(=O)COc1nc(CC(C)C)c2c(c1C#N)CCCC2 the results were KDM5B inh inactive.
Screening CCCCCCCOc1ccc(-c2ccc(C3CCC(CC)CC3)cn2)cc1F (centres undefined) returned KDM5B inh inactive.
O=S1(=O)C[C@H](N2CCN(c3ncccn3)CC2)[C@@H](S(=O)(=O)c2ccccc2)C1 was read as KDM5B inh inactive.
`CC(C)C[C@@H]1N[C@H](C(=O)O)Cc2cn(CC3CCC3)c3cccc1c23` gave KDM5B inh 31.6µM*.
Cc1nn(CC(=O)NCc2ccco2)c(=O)c2nn(-c3ccccc3)c(C)c12 was read as KDM5B inh inactive.
For O=C(Cn1nc(-c2cccs2)c2ccccc2c1=O)NCCc1ccc(Cl)cc1 the results were KDM5B inh inactive.
Cc1ccc(CC(=O)NC2CCN(c3cnn(C)c(=O)c3)CC2)cc1 was read as KDM5B inh inactive.
Screening CC(=O)N1CCCC2(C1)CN(C)c1ccc(C(=O)NCCc3ccccc3)cc12 (centres undefined) returned KDM5B inh 35.5µM*.
For CCc1cccc(NC(=O)CCn2ccn3nc4c(c3c2=O)CCCC4)c1 the results were KDM5B inh inactive.
For CCCCNC(=O)c1ccc2c(=O)n(Cc3ccc(OC)cc3)c(=O)[nH]c2c1 the results were KDM5B inh inactive.
For Cc1ccc(-c2nc(C(=O)NCc3ccc(Cl)cc3)no2)cc1 the results were KDM5B inh inactive.
For O=C(Nc1cc(C(F)(F)F)ccc1N1CCOCC1)C1CC1 the results were KDM5B inh inactive.
Screening CN(C)C(=O)c1ccnc2[nH]ccc12 returned KDM5B inh 126µM*.
Screening O=C1NC(C(=O)O)=CC(c2ccccc2Cl)N1 (centres undefined) returned KDM5B inh inactive.
`Cc1cccc(-c2nc(CS(=O)CC(=O)NCc3ccc(Cl)cc3)c(C)o2)c1` (centres undefined) gave KDM5B inh inactive.
For COc1ccc(C(=O)c2ccccc2)c(OCc2ccccc2C#N)c1 the results were KDM5B inh inactive.
O=S(=O)(C1CC1)N1CCn2c(nnc2C2CCCN2)C1 (centres undefined) was read as KDM5B inh inactive.
For COc1ccccc1C(=O)N1CCN(c2oc(-c3cccc(Cl)c3)nc2C#N)CC1 the results were KDM5B inh inactive.
Screening O=C(NCC(c1ccco1)S(=O)(=O)c1ccccc1)c1ccc2c(c1)OCO2 (centres undefined) returned KDM5B inh inactive.
For Cc1nnc2n1CCC(N(C)S(=O)(=O)c1cccnc1)CC2 (centres undefined) the results were KDM5B inh inactive.
`COc1cc(NC(=O)c2cc3c(N4CCSCC4)nc(C)cn3n2)cc(OC)c1OC` gave KDM5B inh 22.4µM*.
Screening CCn1nc(C)c(-c2cc(C(=O)NCC3Cn4cccc4C(=O)N3C)no2)c1C (centres undefined) returned KDM5B inh inactive.
Screening CC1(CNc2ccccc2)COc2ccc(C(=O)NCc3ccc(F)cc3)cc2N1 (centres undefined) returned KDM5B inh 31.6µM*.
`COc1ccc(CCNC(=O)c2cccn2-c2nnc(N3CCCCCC3)s2)cc1OC` gave KDM5B inh inactive.
CC1(C)[C@H]2CC[C@@H](CNC(=O)c3ccccn3)[C@@H]1C2 was read as KDM5B inh inactive.
Screening CN(C)C[C@@H]1CN(c2ncccn2)C[C@H]1NC(=O)c1cccn1C returned KDM5B inh 28.2µM*.
`CC(C)(C)C(=O)/C(C#N)=C/c1ccccc1OCc1ccc(Cl)cc1` gave KDM5B inh inactive.
For CCOc1cc(C(=O)N2CCN(c3cc(-c4ccc(F)cc4)[nH]n3)CC2)cc(OCC)c1OCC the results were KDM5B inh inactive.
CCN1CC(c2ccccc2)CC2(CCN(Cc3cnc(SC)nc3)CC2)C1 (centres undefined) was read as KDM5B inh inactive.
Screening O=C(NCCCN1CCCc2ccccc21)c1cccnc1N1CC2CC(C1)[C@H]1CCCC(=O)N1C2 (some centres undefined) returned KDM5B inh 28.2µM*.
`CCc1ccccc1OCC(=O)c1ccc2c(c1)N(CCCC(=O)NCCOC)C(=O)CO2` gave KDM5B inh inactive.
`CC(=O)N1CC2(Cc3ccccc31)CN([S+](=O)([O-])c1ccc(C)cc1)C2` gave KDM5B inh inactive.
Screening COCc1ccc(C(=O)NCC2COc3cc(OC)ccc3C2)o1 (centres undefined) returned KDM5B inh inactive.
Screening O=C(NC1CCOC2(CCOCC2)C1)c1ccc(-c2cnco2)cc1 (centres undefined) returned KDM5B inh inactive.
`O=C(NCc1cnccn1)c1nc(-c2ccccc2)cc2[nH]ccc12` gave KDM5B inh inactive.
O=C(Nc1cccc(Cl)c1)c1ccc2ccccc2n1 was read as KDM5B inh inactive.
Cc1sc2c(c1C)c1nc(-c3ccco3)nn1c(=O)n2CCc1ccccc1 was read as KDM5B inh inactive.
`O=C(CN1CC2CC(C1)[C@H]1CCCC(=O)N1C2)NCCCN1CCN(c2ccccc2)CC1` (some centres undefined) gave KDM5B inh inactive.
